Measured values from the supplement of paper PMC11624193, “Coupling cellular drug-target engagement to downstream pharmacology with CeTEAM” (Nature Communications, 2024).
Where a name gives a salt, the structure may show the parent alone. Unmarked numbers belong to inactive results.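 The calls were made as follows: active = log2 fold change beyond 2 SD from the library mean after excluding viability outliers; inactive = within 2 SD.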

What follows are molecules tested against PARP1 L713F-nLuc biosensor (HCT116) (UniProt P09874) (assay: PARP1 L713F-nLuc/akaLuc ratio relative to DMSO control (biosensor stabilization) (fold change); higher = more PARP1 biosensor stabilization (target engagement / stabilizer), active = hit call of the paper). Settings: stock concentration (mM; final µM = stock mM x 1): 10; 24 h.
PARP1 L713F-nLuc biosensor (HCT116), sequence (P09874 whole entry L713F, looked up): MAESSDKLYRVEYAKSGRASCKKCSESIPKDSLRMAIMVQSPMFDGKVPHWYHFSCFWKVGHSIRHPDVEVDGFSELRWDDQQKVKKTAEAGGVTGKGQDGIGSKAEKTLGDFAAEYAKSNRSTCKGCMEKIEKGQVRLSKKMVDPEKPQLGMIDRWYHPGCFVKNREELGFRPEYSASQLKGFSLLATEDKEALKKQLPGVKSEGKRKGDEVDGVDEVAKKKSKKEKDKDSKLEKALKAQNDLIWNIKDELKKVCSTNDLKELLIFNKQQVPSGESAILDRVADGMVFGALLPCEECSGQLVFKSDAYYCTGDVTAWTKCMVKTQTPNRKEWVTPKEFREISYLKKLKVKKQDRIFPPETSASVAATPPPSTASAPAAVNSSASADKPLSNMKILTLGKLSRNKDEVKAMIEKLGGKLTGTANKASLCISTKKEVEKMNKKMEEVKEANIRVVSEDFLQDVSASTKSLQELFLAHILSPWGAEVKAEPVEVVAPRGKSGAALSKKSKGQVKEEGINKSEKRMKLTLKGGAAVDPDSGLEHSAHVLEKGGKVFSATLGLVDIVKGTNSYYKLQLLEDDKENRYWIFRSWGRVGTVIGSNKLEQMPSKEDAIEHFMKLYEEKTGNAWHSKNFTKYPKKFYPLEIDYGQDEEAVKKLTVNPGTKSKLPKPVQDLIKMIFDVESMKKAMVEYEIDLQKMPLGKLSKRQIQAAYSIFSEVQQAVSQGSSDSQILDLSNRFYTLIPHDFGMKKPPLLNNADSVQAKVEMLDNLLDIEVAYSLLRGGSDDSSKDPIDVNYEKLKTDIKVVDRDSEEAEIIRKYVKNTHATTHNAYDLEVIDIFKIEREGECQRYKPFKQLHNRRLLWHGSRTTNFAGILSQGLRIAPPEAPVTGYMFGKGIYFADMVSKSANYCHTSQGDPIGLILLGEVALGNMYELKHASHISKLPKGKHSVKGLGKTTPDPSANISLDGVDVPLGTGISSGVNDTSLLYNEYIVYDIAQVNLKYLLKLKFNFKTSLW
In the case of `CC(C)=CCCC1=CC(=O)c2c(O)ccc(O)c2C1=O` [Deoxyshikonin], the “PARP1 L713F-nLuc/akaLuc ratio” value is reported as 0.834.
With `COc1cc(C(=O)N2CC[C@@H](O)[C@@H](N)C2)cc2nc(-c3cc4ccccc4n3CC3CC3)n(C)c12` [GSK484 (hydrochloride)] the “PARP1 L713F-nLuc/akaLuc ratio” value was 1.09.
`C=C1C[C@@H]2[C@H](CC[C@]3(C)C(=O)CC[C@@H]23)[C@@]2(C)C=CC(=O)C=C12` [Exemestane] was tested, and the “PARP1 L713F-nLuc/akaLuc ratio” value was 1.
`O=C(NO)c1cnc(NC2(c3ccccc3)CCC(F)(F)CC2)nc1` was tested, and the “PARP1 L713F-nLuc/akaLuc ratio” value was 5.69 (active).
For `O=C(O)CNC(=O)c1c(O)c2ccccc2n(Cc2ccccc2)c1=O`, the “PARP1 L713F-nLuc/akaLuc ratio” value was 1.76.
With `CC(O)(CS(=O)(=O)c1ccc(F)cc1)C(=O)Nc1ccc(C#N)c(C(F)(F)F)c1` (stereo not drawn) [Bicalutamide] the “PARP1 L713F-nLuc/akaLuc ratio” value was 0.786.
In the case of `O=C(NO)c1cnc(NC2(c3cccc(F)c3)CCCCC2)nc1`, the “PARP1 L713F-nLuc/akaLuc ratio” value is reported as 0.756.
In the case of `Clc1ccc2c(N3CCNCC3)ccnc2c1` [7-Chloro-4-(piperazin-1-yl)quinoline], the “PARP1 L713F-nLuc/akaLuc ratio” value is reported as 0.933.
With `N[C@@H](CNC(=O)C(=O)O)C(=O)O` [Dencichine] the “PARP1 L713F-nLuc/akaLuc ratio” value was 1.45.
For `CCCC(=O)O[C@@H]1[C@@H](C)[C@@]2(O)[C@@H](C=C(CO)C[C@]3(O)C(=O)C(C)=C[C@@H]23)[C@@H]2C(C)(C)[C@]12OC(=O)CCC` [Phorbol 12,13-dibutyrate], the “PARP1 L713F-nLuc/akaLuc ratio” value was 1.36.
In the case of `CCc1c(C(=O)C(N)=O)c2c(OCC(=O)O)cccc2n1Cc1ccccc1`, the “PARP1 L713F-nLuc/akaLuc ratio” value is reported as 0.845.
With `C/C=C(/C)C(=O)O[C@H]1[C@@H]2[C@H](C)C(=O)O[C@@H]2C[C@@H](C)[C@@H]2C=CC(=O)[C@]21C` [Brevilin A] the “PARP1 L713F-nLuc/akaLuc ratio” value was 1.47.
In the case of `CN(C)NC(=O)CCC(=O)O` [Daminozide], the “PARP1 L713F-nLuc/akaLuc ratio” value is reported as 0.786.
In the case of `O=C(O)CNC(=O)C1C(=O)N(C2CCCCC2)C(=O)N(C2CCCCC2)C1=O` [Daprodustat], the “PARP1 L713F-nLuc/akaLuc ratio” value is reported as 0.831.
In the case of `Cc1cc(O)cc(C)c1C=C1C(=O)N(Cc2ccccc2)C(=O)N(Cc2ccccc2)C1=O`, the “PARP1 L713F-nLuc/akaLuc ratio” value is reported as 1.52.
In the case of `COCC1(CO)C(=O)C2CCN1CC2` (stereo not drawn), the “PARP1 L713F-nLuc/akaLuc ratio” value is reported as 1.09.
For `c1ccc([C@@H]2C[C@H]2NC2CCNCC2)cc1` [GSK-LSD1 (dihydrochloride)], the “PARP1 L713F-nLuc/akaLuc ratio” value was 0.955.
`CCC1(c2ccc(N)cc2)CCC(=O)NC1=O` (stereo not drawn) [Aminoglutethimide] was tested, and the “PARP1 L713F-nLuc/akaLuc ratio” value was 0.862.
For `COc1cc(C)[nH]c(=O)c1CNC(=O)c1c(C)n([C@H](C)C2CCOCC2)c2ccccc12`, the “PARP1 L713F-nLuc/akaLuc ratio” value was 0.857.
With `COc1ccc2c(c[n+](C)c3c4cc5c(cc4ccc23)OCO5)c1OC` [Chelerythrine (chloride)] the “PARP1 L713F-nLuc/akaLuc ratio” value was 0.843.
In the case of `CC[C@@H](C(N)=O)N1CCCC1=O` [Levetiracetam], the “PARP1 L713F-nLuc/akaLuc ratio” value is reported as 1.19.
`CC(=O)O[C@H]1[C@H]2[C@@H](OC(=O)Cc3ccccc3)[C@@H](C)C[C@]2(OC(C)=O)C(=O)/C(C)=C/[C@@H]2[C@H](CC[C@@]13CO3)C2(C)C` [Euphorbiasteroid] was tested, and the “PARP1 L713F-nLuc/akaLuc ratio” value was 0.646.
For `C[C@@H]1C(=O)O[C@H]2[C@H](O)[C@@]34O[C@@H]5OC(=O)[C@H](O)[C@@]56[C@H](C(C)(C)C)[C@H](O)C(OC3=O)[C@]64[C@@]12O` (stereo partly drawn) [Ginkgolide C], the “PARP1 L713F-nLuc/akaLuc ratio” value was 0.961.
`c1cncc(C2Nc3ccccc3-n3cccc32)c1` (stereo not drawn) was tested, and the “PARP1 L713F-nLuc/akaLuc ratio” value was 0.887.
With `CC[C@@H](C(=O)[C@@H](C)[C@@H](O)[C@H](C)[C@@H]1O[C@@H]([C@@H](CC)C(=O)O)CC[C@@H]1C)[C@H]1O[C@]2(C=C[C@@H](O)[C@]3(CC[C@@](C)([C@H]4CC[C@](O)(CC)[C@H](C)O4)O3)O2)[C@H](C)C[C@@H]1C` [Salinomycin (from Streptomyces albus)] the “PARP1 L713F-nLuc/akaLuc ratio” value was 0.553.
For `CC[C@@]1(O)C(=O)OCc2c1cc1n(c2=O)Cc2cc3ccccc3nc2-1` [Camptothecin], the “PARP1 L713F-nLuc/akaLuc ratio” value was 0.495.
`COc1ccc2c(c1)C(c1ccc(Cl)cc1)=N[C@@H](CC(=O)O)c1nnc(C)n1-2` [I-BET762 carboxylic acid] was tested, and the “PARP1 L713F-nLuc/akaLuc ratio” value was 0.834.
For `COc1c2c3c4c(c(OC)c(=O)c5c(O)cc(OC)c(c6c(OC)cc(O)c(c1=O)c63)c54)[C@@H](C(C)=O)[C@@](C)(O)C2` [Hypocrellin A], the “PARP1 L713F-nLuc/akaLuc ratio” value was 0.849.
For `NCCCNCCSP(=O)(O)O` [Amifostine], the “PARP1 L713F-nLuc/akaLuc ratio” value was 1.22.
`C[C@H](CCC(=O)O)C[C@H](C)C[C@H](C)C(=O)/C=C(\O)[C@H](C)C[C@H](C)C/C=C/[C@@H](C)[C@@H](O)[C@@H](C)[C@@H](O)C[C@@H]1CC[C@@](C)([C@H]2CC[C@@](C)([C@@H](C)O)O2)O1` [Ionomycin (calcium)] was tested, and the “PARP1 L713F-nLuc/akaLuc ratio” value was 0.727.
For `Cn1cc(C2=C(c3cn(C4CCN(Cc5ccccn5)CC4)c4ccccc34)C(=O)NC2=O)c2ccccc21` [Enzastaurin], the “PARP1 L713F-nLuc/akaLuc ratio” value was 0.72.
`CCN1CCN(C(=O)Cc2ccc(Nc3ncc(F)c(Nc4ccc(C(=O)Nc5ccccc5Cl)cc4)n3)cc2)CC1` was tested, and the “PARP1 L713F-nLuc/akaLuc ratio” value was 1.15.
For `Cn1cc(C2=C(c3cn(C4CCN(Cc5ccccn5)CC4)c4ccccc34)C(=O)NC2=O)c2ccccc21`, the “PARP1 L713F-nLuc/akaLuc ratio” value was 1.12.
